Assay results published in PubChem BioAssay AID588492 (Sanford-Burnham Center for Chemical Genomics, 2011).
The campaign covered roughly 360,000 compounds. About 2,300 (0.64%) were called active.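 Rule for the calls: active = compounds giving at least 50% protection of heart cells from peroxide-induced death in the single-dose screen, raw or plate-pattern-corrected value; inactive = the rest.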 The full list was thinned out, with actives kept by preference.

Assay: H9c2 cardiomyocyte survival under peroxide injury – uHTS, H9c2 cells, ATPLite luminescence, primary screen (AID 588492);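 note: 0% = DMSO wells with peroxide and 100% = DMSO wells without peroxide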
Settings: H9c2 cardiomyocytes, 2 h, at 20 µM, hits give high values
For `CC1(C(=O)OCC(=O)Nc2ncc(Cl)cc2Cl)CC1(Cl)Cl` (stereo unspecified), the protection from H2O2 cell death was -1.6% (inactive).
In the case of `CCOC(=O)Cc1csc(SCC(=O)Nc2ccc(C)cc2F)n1`, the protection from H2O2 cell death is reported as -15.1% (inactive).
In the case of `Cn1c(SCC(=O)N/N=C/c2ccc(O)c(O)c2)nc2ccccc21`, the protection from H2O2 cell death is reported as 70.9% (active).
In the case of `Cc1ccc(S(=O)(=O)N2CCCC2C(=O)OCc2nc3sc(C)c(C)c3c(=O)[nH]2)cc1` (stereo unspecified), the protection from H2O2 cell death is reported as 34.2% (inactive).
In the case of `O=C(CSc1ncn[nH]1)Nc1nc2c(F)c(F)c(F)cc2s1`, the protection from H2O2 cell death is reported as -1.5% (inactive).
For `NC(=O)c1cc(-c2cccnc2)nc2ccc(Br)cc12`, the protection from H2O2 cell death was 0.3% (inactive).
For `COC(=O)c1ccc(C(NC(=O)OCc2ccccc2)/C(F)=C/[C@@H](C)C(=O)O)cc1` (stereo partly specified), the protection from H2O2 cell death was 1.8% (inactive).
For `CC1CCC2(CC1)NC(=O)N(CC(=O)c1cccn1C)C2=O` (stereo unspecified), the protection from H2O2 cell death was 7.1% (inactive).
For `O=C(COc1nsnc1N1CCOCC1)Nc1ccccc1Cl`, the protection from H2O2 cell death was 1.1% (inactive).
In the case of `O=c1c2ccccc2ncn1/N=C/c1ccccc1`, the protection from H2O2 cell death is reported as -10.6% (inactive).
With `CCOC(=O)Cn1c(O)c(N=NC(=O)CNC(=O)Cc2ccccc2)c2ccccc21` the protection from H2O2 cell death was 6.8% (inactive).
For `Cc1cc(C)c(CN2CCN(C(=O)Cn3ccc(NC(=O)OCc4ccccc4)nc3=O)CC2)c(C)c1`, the protection from H2O2 cell death was -25% (inactive).
In the case of `Cc1cc(C)cc(NC(=O)Cn2cnc3c(nnn3Cc3ccc(F)cc3)c2=O)c1`, the protection from H2O2 cell death is reported as 0.7% (inactive).
In the case of `CC(C)c1nnc(NC(=O)C2CC(=O)N(CCc3ccc(F)cc3)C2)s1` (stereo unspecified), the protection from H2O2 cell death is reported as -4.8% (inactive).
For `Cc1ccc(C(=O)OCC(=O)NC2CCCCCCC2)cc1C`, the protection from H2O2 cell death was -0.9% (inactive).
In the case of `Cc1ccc(S(=O)(=O)NCCC(=O)NNC(=O)C2COc3ccccc3O2)cc1` (stereo unspecified), the protection from H2O2 cell death is reported as -3.1% (inactive).
With `CCc1c(C)nc2ncnn2c1N1CCC(C(=O)NCc2ccc3c(c2)OCO3)CC1` the protection from H2O2 cell death was -1.5% (inactive).
In the case of `Cc1ccc(C(=O)N/C(=C/c2ccc(-c3cccc([N+](=O)[O-])c3)o2)C(=O)NCCCN(C)C)cc1`, the protection from H2O2 cell death is reported as -22.6% (inactive).
In the case of `CN(C)C(=O)c1cccc(-c2cnc3c(NC=O)cc(-c4ccc(F)cc4)cn23)c1`, the protection from H2O2 cell death is reported as 12.9% (inactive).
With `Cc1ccccc1NC(=O)CSC1=NCCN1` the protection from H2O2 cell death was -2% (inactive).
In the case of `Fc1ccc(-c2ccc(-c3nn4c(-c5ccco5)nnc4s3)o2)cc1`, the protection from H2O2 cell death is reported as 98.7% (active).
In the case of `CCN(CC(=O)NC(C)C)C(=O)CCNC(=O)c1ccc(Cl)cc1`, the protection from H2O2 cell death is reported as -0.7% (inactive).
With `Cc1cccn2c(=O)nc(SCC(=O)NCc3ccccc3Cl)nc12` the protection from H2O2 cell death was -5.6% (inactive).
In the case of `COc1ccc(N(CC(=O)N/N=C/c2cccs2)S(=O)(=O)c2ccc(OC)c(OC)c2)cc1`, the protection from H2O2 cell death is reported as 52.7% (active).
With `Cc1oc(C(N)=O)cc1COc1ccc(C(N)=O)cc1` the protection from H2O2 cell death was -0.9% (inactive).
With `O=C1CCC/C=C/C[C@@H](CC(=O)N(CCO)Cc2ccccc2)C(=O)NC[C@H](c2ccccc2)O1` the protection from H2O2 cell death was 0.5% (inactive).
For `COc1ccc(-c2cc(NC=O)c3ncc(-c4ccccc4)n3c2)cc1OC`, the protection from H2O2 cell death was 74.5% (active).
With `COc1ccc2[nH]c(=O)c(CNc3ccc(C)c(C)c3)cc2c1` the protection from H2O2 cell death was 57.7% (active).
In the case of `O=C(N/N=C/c1ccccc1O)/C(=C/c1ccccc1)CCO`, the protection from H2O2 cell death is reported as 35.8% (inactive).
With `CC(=O)c1cccc(-c2cnc3c(NC=O)cc(-c4ccc(N5CCN(C)CC5)cc4)cn23)c1` the protection from H2O2 cell death was 0.9% (inactive).
With `c1ccc(-c2cn3c(n2)CCc2ccc4cccnc4c2-3)cc1` the protection from H2O2 cell death was 61.6% (active).
For `CCOc1cc(N2CCOCC2)c(OCC)cc1NC(=O)COC(=O)[C@H](Cc1c[nH]c2ccccc12)NC(C)=O`, the protection from H2O2 cell death was 10.2% (inactive).
In the case of `COC(=O)c1c(C(=O)OC)c2n(c1C)CCS2`, the protection from H2O2 cell death is reported as -0.3% (inactive).
With `CCCCn1nc(C(=O)OCC(=O)Nc2sccc2C(N)=O)c2ccccc2c1=O` the protection from H2O2 cell death was 29.8% (inactive).
For `Cc1c(CC(=O)N2CCN(C(=O)C3COc4ccccc4O3)CC2)c(=O)oc2c(O)c(O)ccc12` (stereo unspecified), the protection from H2O2 cell death was 61.9% (active).
In the case of `CCOC(=O)CSc1nc(N2CCOCC2)c2c(c1C#N)CC(C(C)C)OC2` (stereo unspecified), the protection from H2O2 cell death is reported as -4% (inactive).
In the case of `COc1ccc(N(CC(=O)N/N=C/c2cccc3c2OCCO3)S(=O)(=O)c2ccc(NC(C)=O)cc2)cc1`, the protection from H2O2 cell death is reported as 26.2% (inactive).
In the case of `O=C(CCc1nnc(CCCCc2ccccc2)o1)NC(c1cccnc1)C(F)(F)F` (stereo unspecified), the protection from H2O2 cell death is reported as 0.8% (inactive).
In the case of `CC(=O)Nc1cccc(-c2cc(NC(C)=O)c3ncc(-c4ccccc4)n3c2)c1`, the protection from H2O2 cell death is reported as 57.6% (active).
With `CSCCC(c1nnnn1Cc1ccccc1)N1CCN(C/C=C/c2ccccc2)CC1` (stereo unspecified) the protection from H2O2 cell death was -2% (inactive).
With `Cc1nc(N2CCN(c3ccccn3)CC2)c2c(C)c(C(=O)Nc3ccc(F)cc3)sc2n1` the protection from H2O2 cell death was 71.4% (active).
With `Cc1nnc(C)c2c(C)n(N)c(C)c12` the protection from H2O2 cell death was 15.4% (inactive).
For `CC(=O)NC(c1cccc(F)c1)c1nc(-c2cccc(F)c2)cs1` (stereo unspecified), the protection from H2O2 cell death was -2.7% (inactive).
With `Cc1cc(C)c(-c2csc(NC(=O)CCCc3nc4ccccc4c(=O)[nH]3)n2)c(C)c1` the protection from H2O2 cell death was -4.2% (inactive).
With `COc1ccc(CNC(=O)/C(C#N)=C/c2cccc(OC)c2OC)cc1` the protection from H2O2 cell death was 1.5% (inactive).
In the case of `COC(=O)c1cc(CNC(=O)CC(C)c2ccccc2)ccc1OC` (stereo unspecified), the protection from H2O2 cell death is reported as 9.7% (inactive).
